Assay results published in the supplement of paper PMC6555819.

What was measured:
Test in all cases: PBM binding z-score (relative to random genomic background probes); higher = stronger binding; sequences stand for … in GC…GCGATTGACAGCGTAGAATGAAGG
[1] = test system: RARb homodimer (NR concentration 270 nM)
Method in brief: (§1)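 Each nuclear receptor dimer, without ligand, was incubated for 1 h on custom Agilent 4×180K protein-binding microarrays. Binding was detected with antibodies against each partner (one per run), and scanned fluorescence was regression-normalized. The binding z-scores are referenced to random human genomic background probes.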

[2] = test system: RARg:RXRa (NR concentration 270 nM, RXRa partner concentration 90 nM)
Method in brief: as §1

[3] = test system: RARg homodimer (NR concentration 270 nM)
Method in brief: as §1

[4] = test system: RXRa DBDmut IVT, anti-RXR (DBD mutation: RXRa K156A/R161A, NR concentration 90 nM)
Method in brief: as §1

[5] = test system: RXRa homodimer (NR concentration 180 nM)
Method in brief: as §1

[6] = test system: THRa:RXRa (NR concentration 90 nM, RXRa partner concentration 90 nM)
Method in brief: as §1

[7] = test system: THRa homodimer (NR concentration 90 nM)
Method in brief: as §1

[8] = test system: VDR homodimer (NR concentration 270 nM)
Method in brief: as §1

Sequence | PBM binding z-score [1] | PBM binding z-score [2] | PBM binding z-score [3] | PBM binding z-score [4] | PBM binding z-score [5] | PBM binding z-score [6] | PBM binding z-score [7] | PBM binding z-score [8]
TAACCTAGGTCATGCGGGCCAGTATAGTGTCGGC | 3.44 | 4.53 | 4.39 | 1.15 | 3.58 | 3.32 | 1.23 | 1.05
TATACAGGGTCAAAGGCCAGAGCACGAATGTCGA | 3.57 | 5.66 | 5.23 | 3.1 | 6.87 | 3.46 | 0.672 | 2.9
TAGCCTTGGTCATTGGGCCAGTATAGTACGCATC | 0.501 | 0.238 | 0.477 | -0.637 | 0.0749 | -0.206 | -0.231 | -0.72
ATCGAAAGGTCGAGGTGAGTACAGAGAAAGGGAA | 2.93 | 4.39 | 4.17 | 0.83 | 3.89 | 3.1 | 0.817 | 1.13
CCTGCTAGGTCATTGGTCAGCTAAAGCAGCTCGC | 3.25 | 3.88 | 4.43 | 3.02 | 2.61 | 2.79 | 1.24 | 1.27
CCGACTGGGGCATAAAGGTTACCATACCATCCGG | 2.16 | 1.92 | 1.79 | -0.788 | 1.63 | 1.19 | -0.376 | 0.423
CGAACTAGGTCAGAACAGGACAGTGATGGATGAT | 2.11 | 2.39 | 2.83 | 0.564 | 1.13 | 3.48 | 0.141 | 0.283
CAAACTAGGTCAAAGGACAAAGTCGAGCCAACCA | 3.11 | 4.32 | 4.77 | 1.7 | 3.31 | 2.92 | 0.809 | 0.753
TCTTGTAGATCATCAGGAGGTTAAGAAAGATCGA | 0.484 | 0.857 | 0.389 | 0.372 | 1.01 | 0.897 | -0.482 | -0.126
CAAACTAGGTCACAGAGGTCAAAGCCCGTGCGTA | 5.57 | 7.25 | 7.63 | 3.22 | 7.75 | 4.82 | 2.99 | 6.06
ATCTCGAGGTAAAGTTCAGTGAAAGATCGATAGA | 2.23 | 2.68 | 2.72 | 0.929 | 1.7 | 1.71 | -0.0248 | 1.71
CGTCCAAGGTCAGGGAGGTCAGTGAATGCCGAGT | 5.45 | 6.54 | 7.67 | 2.48 | 6.37 | 4.58 | 3.43 | 5.37
CCTACTGGTCCACGAAAGGTCATTGATTCAGTGA | 4.62 | 4.79 | 4.43 | 1.26 | 5.49 | 3.52 | 1.6 | 3.62
AGTCAAAGTTCACTAGATAACGTAAGATTCAGCT | 3.55 | 4.97 | 5.79 | 3.76 | 3.84 | 1.46 | -0.386 | 3.35
GCGACTGGGGCATCAGCACGTTACCATAACTTAA | 0.000503 | 0.0207 | 0.311 | 0.239 | 0.0852 | -0.219 | -0.089 | -0.335
CGAACGGGGGCATGAGTTGATAGCAAATGCCGAT | 1.89 | 3.42 | 3.74 | 3.24 | 2.51 | 3.04 | 1.25 | 3.69
TAGCCTAGGTCATTCAGTGGCCAGTATAGAAAGC | 2.59 | 4.43 | 3.96 | 1.92 | 2.63 | 2.55 | 0.351 | 1.24
CCGAGAAGGTTATGGGGCATTCAGGCAACGGTGA | 1.61 | 1.84 | 1.38 | 0.364 | 2.23 | 1.3 | 0.0713 | 0.22
TCATATAGGTAAACAGGTGTAAGTCCGTAAGTTA | 0.165 | 0.307 | 0.308 | 1.57 | 0.982 | 0.356 | 0.324 | 0.657

Sequence | PBM binding z-score [1] | PBM binding z-score [2] | PBM binding z-score [3] | PBM binding z-score [4] | PBM binding z-score [5] | PBM binding z-score [6] | PBM binding z-score [7] | PBM binding z-score [8]
TCATACAGGTGAAGGTAACTCAGGTACGCAGTCG | 0.9 | 0.872 | 0.925 | 1.33 | 1.42 | 1.67 | 0.594 | 0.668
TCATATAGGTAAACAGGTGAATGTCCGTAAGTTA | 0.605 | 0.347 | 0.272 | 1.27 | 1.03 | 0.567 | 0.511 | 0.283
AGAAAGAGGTTACCAAAGATCAGGGAAACGCTTG | 1.03 | 2.51 | 1.84 | 0.282 | 3.17 | 1.91 | -0.577 | -0.0812
CGAACTAGGTCAGTGACAGGACAGTGAATAGTAA | 2.76 | 3.47 | 3.9 | 0.653 | 1.34 | 1.98 | 0.499 | 0.295
TCTAGTTCGTCAAAGGTCACACACTCGAAATGCG | 4.99 | 6.46 | 6.31 | 2.95 | 6.75 | 4.64 | 2.53 | 3.49
TGAATGAAGTTATAAGATCAGGGAACGTTGCAAA | -0.946 | -0.0858 | -0.101 | -0.953 | -0.319 | -0.471 | -0.931 | -0.524
TAGCCTAGGTCAGTCAGGGGCCAGTATAGAAAGC | 2.81 | 4.53 | 3.75 | -0.63 | 1.18 | 1.86 | 0.122 | 0.0513
TCTATTAGTTCATTAGGGCAACCGAAACAGCGGA | 2.52 | 2.4 | 2.37 | 3.46 | 1.12 | 1.45 | 0.899 | 3
TCTAGTTGGACAAAGGTCACACACTCGAAATGCG | 5.06 | 6.62 | 5.93 | 1.75 | 7.13 | 4.12 | 1.8 | 2.24
TCGAGTAGGTTAGCCGGGGCATTCAGCCAACATA | 0.49 | 0.0604 | -0.231 | 0.227 | 0.332 | 1.17 | -0.114 | -0.000725
CAAACTAGGTCAAGGTCGAAGTCGGTTTGTGCCA | 3.74 | 4.38 | 5.12 | 2.45 | 3.49 | 3.55 | 2.45 | 2.48
ATATGTAGGTTGGCTGGGGTCATTCAGACTAGGC | 3.37 | 3.5 | 2.19 | 1.81 | 5.15 | 4.72 | 3.62 | 5.57
GGAAGGAGGGCAAAGTTGATAGCATCTGTCGACG | 1.91 | 2.07 | 1.55 | 1.37 | 1.89 | 1.04 | 0.664 | 1.44
CCTTAAGGGTCACTGACAGGTTATAGCATTTGGA | 4.71 | 7.23 | 6.91 | 3.42 | 6.82 | 3.85 | 0.468 | 2.04
CCTACTGGGCCATTCAGGGGTCATTGATCATATG | 3.95 | 4.69 | 3 | 0.56 | 5.5 | 3.31 | 0.962 | 4.05
CCTGCTAGGTCAATGGTGAGCTAAAGCAGCTCGC | 1.97 | 3.3 | 4.12 | 1.62 | 1.56 | 1.77 | 0.113 | -0.465
GCTTGTAGATCAAGGTTAAGCAAGACTAAGCTAA | 0.306 | 0.623 | 0.359 | -0.0459 | 0.912 | 1.67 | -0.236 | -0.472
AGAATGAGGTTATTATGATCAGGGAATTGCGGTC | 0.795 | 1.07 | 0.882 | 2.21 | 1.7 | 2.21 | 1.08 | 1.41
GCTAGTTGGACAGTAAAAGGTCACACACCGGTCG | 5.22 | 4.89 | 4.27 | 0.31 | 4.94 | 3.55 | 1.71 | 1.59

Sequence | PBM binding z-score [1] | PBM binding z-score [2] | PBM binding z-score [3] | PBM binding z-score [4] | PBM binding z-score [5] | PBM binding z-score [6] | PBM binding z-score [7] | PBM binding z-score [8]
CGAACTAGGTCAGATCAGGACAGTGAAGGATGAT | 2.33 | 2.68 | 4.03 | 0.645 | 1.52 | 4.73 | 1.25 | -0.038
AACTCTAGGTAAAGATAGTTCAGTGAATGCAAAT | 1.06 | 0.458 | 0.642 | 0.162 | 0.119 | 0.754 | -0.108 | 0.243
GGAACGAGGGCATTCGAGTTGATGGCATGGCGAT | 0.552 | 1.05 | 1.17 | 3.15 | 0.655 | 2.96 | -0.631 | 3.46
ACAGACAGGTGATGAAAGTAACTCAGGCTATCAT | -0.49 | 0.123 | 0.169 | -0.387 | 0.297 | -0.0258 | -0.579 | -0.942
TCTCGGAGGACACGAACGGTCAGAGCTCGACATC | 1.89 | 1.02 | 2.34 | 0.557 | 0.138 | 1.44 | 0.357 | -0.389
GGAACGAGGGCAAGATGATAGCAGAGTTTGATGG | 1.21 | 1.2 | 1.78 | 1.52 | 0.962 | 0.971 | -0.0312 | 1.08
ACAACGAGGGCACGCTGAGTTGATAGCAGAGTAG | 0.921 | 2.12 | 2.44 | 2.16 | 1.24 | 1.75 | -0.067 | 2.04
ACAGACAGGTGATGAAGGTAACTCGGGCTATCAT | 0.556 | 0.166 | 0.396 | -0.159 | 0.351 | 0.765 | 0.0589 | -0.217
CCTACTGGTCCAAAGGTCATTGATTCCAATGCTC | 4.86 | 5.09 | 4.49 | 2.23 | 5.45 | 3.31 | 1.49 | 2.58
TCTTGTAGTTCAACAGGAGGTTAAGAAAGATCGA | 2.2 | 4.32 | 2.05 | 2.02 | 2.16 | 2.17 | -0.466 | 1.11
CCGACTGGGGTAAAGGTTACCATACTCAGTACGA | 1.83 | 2.51 | 1.44 | 0.246 | 3.27 | 2.05 | -0.0216 | 0.207
AGAACGAGGGCGATGAGTTGATAGCACGGGTGGC | -0.239 | -0.0988 | 0.302 | 1.06 | 0.298 | -0.0851 | -0.71 | 2.17
CCAGACAGGTGAAAGGTAACGCAGTCTGGTACGC | 1.03 | 1.46 | 0.723 | -0.16 | 2.42 | 1.08 | -0.07 | -0.146
CCTTACGGGTCACTGCCAGGTTATAGCATTTGGA | 3.13 | 5.43 | 4.16 | 1.46 | 4.62 | 3.4 | 0.811 | 1.47
TAGCCTAGGTCATGGGCCCGTATACCACGCGAAC | 2.95 | 4.3 | 4.56 | -0.133 | 3.53 | 3.13 | 1.76 | 0.701
GCTAGCAGGCCATTTGGGTTACTCAATGACGGGC | -0.137 | -0.0989 | 0.178 | -0.102 | 0.0436 | 0.307 | -0.64 | -0.276
TCATGTAGGTAAATGCTAGGTGAAAGTCCGATCT | 0.541 | 0.226 | 0.15 | 1.26 | 0.398 | 1.28 | 0.741 | 0.319
TCTGCTAGGTCAAGGATGGTCAGCTAATCTGCTA | 3.49 | 3.97 | 4.85 | 0.94 | 2.6 | 2.88 | 0.621 | -0.0676
